Our source for the PBM binding z-score values is the supplement of paper PMC6555819.

For the first test, the system named is LXRa homodimer (NR concentration 270 nM). Briefly: PBM binding z-score (relative to random genomic background probes); higher = stronger binding; sequences stand for … in GC…GCGATTGACAGCGTAGAATGAAGG
The gist of the method:
(§1)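 Scanned fluorescence from custom Agilent 4×180K protein-binding microarrays was regression-normalized. Binding z-scores use random background probes as reference. Ligand-free nuclear receptor dimers were incubated on the arrays for 1 h and detected with antibodies against each partner (one per run).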
For the sequence TCTCGGAGGACACGAAGGTCAGAGCTTTCCAGAG, the PBM binding z-score was -0.0274.
GCGACTGGGGCAATGCAGGTTACCATAAGGTTGG displayed a PBM binding z-score of -0.566.
Still for that read-out and setting: next, TCTAGTTGGTCAAAGGTCACACATTCGAAATGCG: 3.96; CCGTCTGGGGCAGAAAGGTTACCATACCATCCGG: -0.115.
On the same count and under the same terms, the same measure for GCTTACGGGTCAAAGGTTGTAGCATGAATAGAAT: 0.175.
The same measure, in the same setting: the same measure for GCTAGTTGGTCAGTAAAAGGTTACACACCGGTCG: 0.582; for ATCGAAAGGTCGACGAGCTGAGTATACACCGTTT: 0.028.
In turn, ACGATTAGTTGACTTAGGGCAACCGATACGACGC gave a PBM binding z-score of 0.339.
In the case of TCTATTAGTTGACGGGCAACCGACGAGTCCGTTT, the PBM binding z-score came to 0.073.
On the same count and under the same terms, next, CAAACTAGGTCAGGGTCAAAGTCGGTTTGTGCCA: 1.32; TCATATAGGTAATACAGGTGAAAGCCGGCATCTA: 0.571.
As for TCTTGTAGATCAAGCAGGTAAAGAAAGCCTGAGT, the PBM binding z-score was -0.344.
AGAATGAGCTTATACGTAGATCAGGGAAGAAAGT displayed a PBM binding z-score of -0.371.
Take TCTTGTCGATCAATAGAGGTTAAGAAAGTGCGCT: the PBM binding z-score is 0.541.
Regarding TATATAGGGTCAAAGGCCAGAGTACGAATGTCGA, the PBM binding z-score is 2.48.
As for CCTAGTTGGTCAGGGTCACACACGCTATAGGTAC, the PBM binding z-score was 0.771.
In the case of TCGAGTAGGTTACCAATGGGGCAATCAGCTTTCT, the PBM binding z-score was -0.627.
The same measure, in the same setting: next, CGTCCAAGGTCAAAGTTCAGTGAAGAGATGACGG: 3.82; ATCTCTAGGTAACCAAGTTCAGTAAATGCCGAAC: 1.15; TCTATTAGTTGATCAGGGCAACCGAAACAGCGGA: 0.302.
For AGTCAATGTTCAGGACGAGGTAACGTAAAGCACG, the PBM binding z-score was -0.0733.
Same read-out and setting: next, ACTAGTTTGTCAGCTGAGGTCACACACAATTCGG: 2.38; ATCTCTAGGGAAGACTCAGTTCAGTGAAGAACGC: 0.196; ATCTCTAGGTAAGACTCAGTTCAGTGACGAACGC: 0.724.
The same measure, in the same setting: the same measure for GCTTACGGGTCAAAGGTTATTGCATGAATAGAAT: 1.09; for AGAGCGAGGGCACGCTGAGTTGATAGCAGAGTAG: -0.567.
Still for that read-out and setting: the same measure for GCTATTACTTGAAAGGGCAACCGAATGATTCTCG: 0.277.
For the sequence ACAGACAGGTGATGAAGTTAACTCAGGCTATCAT, the PBM binding z-score was -0.307.
Same read-out and setting: the same measure for CCTAGTTCGTCAAGGTCACACACGCTATAGGTAC: 2.75.
AATACAGGGTCATCGTAGGCCGGAGTACGCACAG: the PBM binding z-score was found to be 2.19.
The same measure, in the same setting: next, CAATCTAGGTCACCGGAAGGTCAAAGTCCGCATG: 6.06.
Still for that read-out and setting: next, TCTAGTTGGTCACGGAAGTCACACACGACGGGTA: 0.27.
On the same count and under the same terms, the same measure for CCTGCTAGGTCATCGTCAGCTAATCTACAGTATG: 0.112; for AGTCAAAGTTCACTAGGTCACGTAAGATTCAGCT: 5.68; for CCGAGCAGGCCAATCTGGGTCACTCAAGGCTTGA: -0.65.
AGAATGAGGTTATTTAGATCAGGGAATTGCGGTC: the PBM binding z-score was 0.538.
In turn, GCTGCTAGGTCAGGTTGGTCAGCGAACGGGTACG registered a PBM binding z-score of -0.269.
The same measure, in the same setting: the same measure for AGTCAAAGTTCAGGACGAGGTTACGTAAAGCACG: 2.06; for CCGACTGGGGCAGCAAGGTTACCATACCATCCGG: -0.322.
As to CCGAGTGGGGCAAAGGTTACCATACTCAGTACGA, the PBM binding z-score amounted to 0.144.

The subject of a further test is LXRb:RXRa (NR concentration 270 nM, RXRa partner concentration 90 nM). Described as above. The gist of the method: as §1
TCTCGGAGGACACGAAGGTCAGAGCTTTCCAGAG showed a PBM binding z-score of 0.923.
Same read-out and setting: the same measure for GCGACTGGGGCAATGCAGGTTACCATAAGGTTGG: 0.504; for TCTAGTTGGTCAAAGGTCACACATTCGAAATGCG: 5.35.
The same measure, in the same setting: next, CCGTCTGGGGCAGAAAGGTTACCATACCATCCGG: 0.58.
On the same count and under the same terms, the same measure for GCTTACGGGTCAAAGGTTGTAGCATGAATAGAAT: 4.72; for GCTAGTTGGTCAGTAAAAGGTTACACACCGGTCG: 1.27.
In turn, ATCGAAAGGTCGACGAGCTGAGTATACACCGTTT returned a PBM binding z-score of 2.59.
On the same count and under the same terms, the same measure for ACGATTAGTTGACTTAGGGCAACCGATACGACGC: 0.0402.
On the same count and under the same terms, next, TCTATTAGTTGACGGGCAACCGACGAGTCCGTTT: 0.407; CAAACTAGGTCAGGGTCAAAGTCGGTTTGTGCCA: 4.16.
Same read-out and setting: the same measure for TCATATAGGTAATACAGGTGAAAGCCGGCATCTA: 1.21; for TCTTGTAGATCAAGCAGGTAAAGAAAGCCTGAGT: 0.219.
The sequence AGAATGAGCTTATACGTAGATCAGGGAAGAAAGT showed a PBM binding z-score of -0.861.
Still for that read-out and setting: next, TCTTGTCGATCAATAGAGGTTAAGAAAGTGCGCT: 1.92; TATATAGGGTCAAAGGCCAGAGTACGAATGTCGA: 5.05.
Same read-out and setting: next, CCTAGTTGGTCAGGGTCACACACGCTATAGGTAC: 3.33; TCGAGTAGGTTACCAATGGGGCAATCAGCTTTCT: 0.776; CGTCCAAGGTCAAAGTTCAGTGAAGAGATGACGG: 5.48.
Sequence ATCTCTAGGTAACCAAGTTCAGTAAATGCCGAAC showed a PBM binding z-score of 1.1.
For TCTATTAGTTGATCAGGGCAACCGAAACAGCGGA, the PBM binding z-score turned out to be 0.505.
Turning to AGTCAATGTTCAGGACGAGGTAACGTAAAGCACG, the PBM binding z-score was -0.154.
The same measure, in the same setting: the same measure for ACTAGTTTGTCAGCTGAGGTCACACACAATTCGG: 3.67.
The same measure, in the same setting: the same measure for ATCTCTAGGGAAGACTCAGTTCAGTGAAGAACGC: -0.00503.
Same read-out and setting: the same measure for ATCTCTAGGTAAGACTCAGTTCAGTGACGAACGC: 0.467; for GCTTACGGGTCAAAGGTTATTGCATGAATAGAAT: 5.81.
In the case of AGAGCGAGGGCACGCTGAGTTGATAGCAGAGTAG, the PBM binding z-score is -0.142.
On the same count and under the same terms, next, GCTATTACTTGAAAGGGCAACCGAATGATTCTCG: 0.831; ACAGACAGGTGATGAAGTTAACTCAGGCTATCAT: -0.225; CCTAGTTCGTCAAGGTCACACACGCTATAGGTAC: 4.06.
The same measure, in the same setting: next, AATACAGGGTCATCGTAGGCCGGAGTACGCACAG: 4.53; CAATCTAGGTCACCGGAAGGTCAAAGTCCGCATG: 5.42.
On the same count and under the same terms, the same measure for TCTAGTTGGTCACGGAAGTCACACACGACGGGTA: 0.598; for CCTGCTAGGTCATCGTCAGCTAATCTACAGTATG: 1.87; for AGTCAAAGTTCACTAGGTCACGTAAGATTCAGCT: 4.32.
The sequence CCGAGCAGGCCAATCTGGGTCACTCAAGGCTTGA had a PBM binding z-score of 0.371.
Same read-out and setting: next, AGAATGAGGTTATTTAGATCAGGGAATTGCGGTC: 1.56.
Same read-out and setting: next, GCTGCTAGGTCAGGTTGGTCAGCGAACGGGTACG: 0.492; AGTCAAAGTTCAGGACGAGGTTACGTAAAGCACG: 2.7.
In turn, CCGACTGGGGCAGCAAGGTTACCATACCATCCGG registered a PBM binding z-score of -0.094.
On the same count and under the same terms, next, CCGAGTGGGGCAAAGGTTACCATACTCAGTACGA: 2.37.
